This is part of a sample that, as a whole, favours compounds with a hit. Of some 79,000 tested, about 15% had one in any assay. Active and inactive are the calls of the source. No stated cut-off is given here; in the data, active means growth inhibition above about 70%; inactive means the rest.
Assays:
[1] = NCI Yeast Anticancer Drug Screen. Data for the rad52 strain (AID 147);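 further: 0% = growth of vehicle-treated control cultures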; details: S. cerevisiae rad52 mutant growth inhibition, hits give high values
Procedure, shortened: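 Yeast strain carrying a DNA damage repair alteration was exposed to test compounds. Growth inhibition was measured relative to vehicle-treated controls.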

[2] = NCI Yeast Anticancer Drug Screen. Data for the wt1 strain (AID 149);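 further: 0% = growth of vehicle-treated wt1 cultures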; details: S. cerevisiae wt1 strain (SPY 50644) growth inhibition, hits give high values
Procedure, shortened: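 Yeast wt1 strain exposed to compounds; growth inhibition measured relative to vehicle-treated controls.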

[3] = NCI Yeast Anticancer Drug Screen. Data for the rad50EPP+ strain (AID 151);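 further: 0% = growth of vehicle-treated control cultures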; details: S. cerevisiae rad50 mutant strain, hits give high values
Procedure, shortened: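 Yeast strain carrying rad50 alteration (rad50EPP+) exposed to compounds; growth inhibition measured relative to vehicle-treated controls.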

[4] = NCI Yeast Anticancer Drug Screen. Data for the mgt1 strain (AID 153); details: S. cerevisiae mgt1 mutant growth inhibition, hits give high values
Procedure, shortened: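 Yeast mgt1 strain (DNA repair/cell-cycle alteration panel) exposed to compounds; growth inhibition measured relative to vehicle-treated controls.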

[5] = NCI Yeast Anticancer Drug Screen. Data for the rad50 strain (AID 155);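 further: 0% = growth of vehicle-only cultures of the same strain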; details: S. cerevisiae rad50 strain growth inhibition, hits give high values
Procedure, shortened: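 Yeast carrying a defined DNA repair defect were exposed to test compounds, and growth was compared with vehicle-treated controls to give percent inhibition.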

[6] = NCI Yeast Anticancer Drug Screen. Data for the mec2-1 strain (AID 157); details: S. cerevisiae mec2-1 strain, hits give high values
Procedure, shortened: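 mec2-1 yeast strain, carrying an alteration in DNA damage repair or cell cycle control, was exposed to compounds; growth inhibition was measured relative to vehicle-treated controls.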

[7] = NCI Yeast Anticancer Drug Screen. Data for the sgs1 mgt1 strain (AID 161);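 further: 0% = growth of cultures given vehicle only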; details: S. cerevisiae sgs1 mgt1 strain, hits give high values
Procedure, shortened: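 Yeast cells carrying a defined DNA-repair defect were exposed to test compounds. Growth inhibition was measured relative to vehicle-treated controls.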

[8] = NCI Yeast Anticancer Drug Screen. Data for the CLN2oe strain (AID 163);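 further: 0% = growth of vehicle-only control cultures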; details: S. cerevisiae CLN2oe strain, hits give high values
Procedure, shortened: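 Yeast cells carrying a defined cell-cycle control alteration were exposed to test compounds. Growth inhibition was scored against vehicle-treated control cultures.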

[9] = NCI Yeast Anticancer Drug Screen. Data for the cln2 rad14 strain (AID 165);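 further: 0% = growth equal to vehicle treated cultures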; details: S. cerevisiae cln2 rad14 strain, hits give high values
Procedure, shortened: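 Yeast carrying cln2 and rad14 alterations (cell cycle control and DNA damage repair) were exposed to compounds. Growth inhibition was measured against vehicle-treated controls.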

[10] = NCI Yeast Anticancer Drug Screen. Data for the bub3 strain (AID 167); details: S. cerevisiae bub3 mutant strain, hits give high values
Procedure, shortened: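 Compounds were applied to a genetically altered yeast strain carrying a cell-cycle control defect. Growth inhibition was scored against vehicle-treated controls.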

[11] = NCI Yeast Anticancer Drug Screen. Data for the mlh1 strain (AID 171);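 further: 0% = growth of vehicle-treated control cultures of the same strain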; details: S. cerevisiae mlh1 strain growth inhibition, hits give high values
Procedure, shortened: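 Yeast carrying a defined genetic alteration in DNA damage repair or cell cycle control were exposed to test compounds. Growth inhibition was measured relative to vehicle-treated controls.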

[12] = NCI Yeast Anticancer Drug Screen. Data for the sgs1 strain (AID 173);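 further: 0% = growth of vehicle-only control cultures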; details: S. cerevisiae sgs1 mutant, hits give high values
Procedure, shortened: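 Yeast mutant strains carrying defined defects in DNA damage repair or cell cycle control were exposed to test compounds. Growth inhibition was scored against vehicle-treated controls.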

[13] = NCI Yeast Anticancer Drug Screen. Data for the rad18 strain (AID 177); details: S. cerevisiae rad18 mutant growth inhibition, hits give high values
Procedure, shortened: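 Yeast carrying a defined DNA damage repair alteration were exposed to compounds. Growth inhibition was expressed relative to vehicle-treated controls.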

[14] = NCI Yeast Anticancer Drug Screen. Data for the rad14 strain (AID 159);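 further: 0% = growth of vehicle-treated control cultures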; details: S. cerevisiae rad14 strain growth inhibition, hits give high values
Procedure, shortened: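 Yeast cells carrying a defined DNA-repair defect were exposed to compounds, and growth inhibition was calculated relative to vehicle-treated control cultures.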

[15] = NCI Yeast Anticancer Drug Screen. Data for the wt2 strain (AID 169);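 further: 0% = growth of vehicle-treated yeast cultures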; details: S. cerevisiae wt2 strain growth inhibition, hits give high values
Procedure, shortened: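 Yeast cells were exposed to test compounds, and growth inhibition was measured relative to vehicle-treated controls.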

[16] = NCI Yeast Anticancer Drug Screen. Data for the mlh1 rad18 strain (AID 175); details: S. cerevisiae mlh1 rad18 strain growth inhibition, hits give high values
Procedure, shortened: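 Growth inhibition of the yeast strain was measured after compound exposure and expressed relative to vehicle-treated controls. The strain carries defined defects in DNA damage repair.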

[17] = at 5.0 µM (retest, dose inferred, filed as 0.5)
[18] = at 50.0 µM (retest, dose inferred, filed as 5.0)

Measured: growth inhibition

Cc1ccc(Cl)c2[nH]c(-c3ccccc3)cc(=O)c12
active: [10]; [18] 93% | [10]; at 50.0 µM 72%
inactive: [1]; at 1.2 µM -1% | [1]; at 3.7 µM -1% | [1]; at 11.0 µM 1% | [1]; at 33.0 µM 2% | [1]; at 100.0 µM 3% | [2]; at 1.2 µM -3% | [2]; at 3.7 µM -3% | [2]; at 11.0 µM -4% | [2]; at 33.0 µM -2% | [2]; at 100.0 µM 0% | [3]; at 1.2 µM 1% | [3]; at 3.7 µM 2% | [3]; at 11.0 µM 6% | [3]; at 33.0 µM 9% | [3]; at 100.0 µM 6% | [4]; at 1.2 µM -5% | [4]; at 3.7 µM -3% | [4]; at 11.0 µM 19% | [4]; at 33.0 µM -25% | [4]; at 100.0 µM -4% | [5]; at 1.2 µM -1% | [5]; at 3.7 µM 0% | [5]; [17] -10% | [5]; at 11.0 µM -29% | [5]; at 33.0 µM 0% | [5]; [18] 13% | [5]; at 50.0 µM 29.2% | [5]; at 100.0 µM 0% | [6]; at 1.2 µM 0% | [6]; at 3.7 µM -3% | [6]; [17] -11% | [6]; at 11.0 µM 0% | [6]; at 33.0 µM -2% | [6]; [18] 10% | [6]; at 50.0 µM 40.6% | [6]; at 100.0 µM 0% | [7]; [17] -28% | [7]; [18] 12% | [7]; at 50.0 µM 55.5% | [8]; at 1.2 µM 0% | [8]; at 3.7 µM -5% | [8]; at 11.0 µM -1% | [8]; at 33.0 µM -5% | [8]; at 100.0 µM 1% | [9]; [17] -9% | [9]; [18] -2% | [9]; at 50.0 µM 13.4% | [10]; at 1.2 µM -2% | [10]; at 3.7 µM -2% | [10]; [17] -17% | [10]; at 11.0 µM 7% | [10]; at 33.0 µM 0% | [10]; at 100.0 µM 2% | [11]; at 1.2 µM 0% | [11]; at 3.7 µM -2% | [11]; at 11.0 µM -4% | [11]; at 33.0 µM -2% | [11]; at 100.0 µM 0% | [12]; at 1.2 µM -3% | [12]; at 3.7 µM -4% | [12]; at 11.0 µM -4% | [12]; at 33.0 µM -3% | [12]; at 100.0 µM 0% | [13]; at 1.2 µM -5% | [13]; at 3.7 µM -1% | [13]; at 11.0 µM -6% | [13]; at 33.0 µM -24% | [13]; at 100.0 µM 14%

O=C1NC(=O)C2C3C=CC(C3)C12 (stereo not drawn)
active: [3]; at 33.0 µM 91% | [3]; at 100.0 µM 97% | [7]; [18] 93% | [7]; at 50.0 µM 94.3% | [15]; at 11.0 µM 94% | [15]; at 33.0 µM 97% | [15]; at 100.0 µM 98% | [11]; at 11.0 µM 79% | [11]; at 33.0 µM 95% | [11]; at 100.0 µM 97% | [12]; at 11.0 µM 97% | [12]; at 33.0 µM 98% | [12]; at 100.0 µM 98%
inactive: [1]; at 1.2 µM -7% | [1]; at 3.7 µM 0% | [1]; at 11.0 µM -2% | [1]; at 33.0 µM -7% | [1]; at 100.0 µM -7% | [2]; at 1.2 µM -5% | [2]; at 3.7 µM -5% | [2]; at 11.0 µM -7% | [2]; at 33.0 µM -7% | [2]; at 100.0 µM -5% | [3]; at 1.2 µM 2% | [3]; at 3.7 µM 21% | [3]; at 11.0 µM 67% | [5]; at 1.2 µM -6% | [5]; at 3.7 µM -4% | [5]; [17] -149% | [5]; at 11.0 µM 5% | [5]; at 33.0 µM 8% | [5]; [18] -66% | [5]; at 50.0 µM 3.3% | [5]; at 100.0 µM 0% | [6]; at 1.2 µM -1% | [6]; at 3.7 µM 0% | [6]; [17] -46% | [6]; at 11.0 µM 1% | [6]; at 33.0 µM 1% | [6]; [18] -42% | [6]; at 50.0 µM -2% | [6]; at 100.0 µM -2% | [14]; at 1.2 µM -1% | [14]; at 3.7 µM 3% | [14]; at 11.0 µM 0% | [14]; at 33.0 µM -2% | [14]; at 100.0 µM -1% | [7]; [17] 31% | [8]; at 1.2 µM -4% | [8]; at 3.7 µM -1% | [8]; at 11.0 µM 0% | [8]; at 33.0 µM -6% | [8]; at 100.0 µM -3% | [9]; [17] -55% | [9]; [18] -54% | [9]; at 50.0 µM -13.2% | [10]; at 1.2 µM -5% | [10]; at 3.7 µM -4% | [10]; [17] -64% | [10]; at 11.0 µM -7% | [10]; at 33.0 µM -8% | [10]; [18] -62% | [10]; at 50.0 µM -3.55% | [10]; at 100.0 µM -5% | [15]; at 1.2 µM -5% | [15]; at 3.7 µM 40% | [11]; at 1.2 µM 1% | [11]; at 3.7 µM 12% | [12]; at 1.2 µM -4% | [12]; at 3.7 µM 63% | [16]; [17] -124% | [16]; [18] -123% | [16]; at 50.0 µM 10.6% | [13]; at 1.2 µM -2% | [13]; at 3.7 µM 0% | [13]; at 11.0 µM 0% | [13]; at 33.0 µM 0% | [13]; at 100.0 µM 1%

Source: PubChem BioAssay (NCI)
